Structures are written as SMILES. Values joined by “and” are separate entries in the source; they are usually repeats but may differ in a detail not shown here. Identical values can stand only once.
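Also: reported figure is a mean percent inhibition of FGFR2.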

For this assay, the target named is Fibroblast growth factor receptor 2 (Homo sapiens) (UniProt P21802). The following applies: at 1 µM.
Chain of Fibroblast growth factor receptor 2 (Homo sapiens) (P21802 22-821 limits assumed): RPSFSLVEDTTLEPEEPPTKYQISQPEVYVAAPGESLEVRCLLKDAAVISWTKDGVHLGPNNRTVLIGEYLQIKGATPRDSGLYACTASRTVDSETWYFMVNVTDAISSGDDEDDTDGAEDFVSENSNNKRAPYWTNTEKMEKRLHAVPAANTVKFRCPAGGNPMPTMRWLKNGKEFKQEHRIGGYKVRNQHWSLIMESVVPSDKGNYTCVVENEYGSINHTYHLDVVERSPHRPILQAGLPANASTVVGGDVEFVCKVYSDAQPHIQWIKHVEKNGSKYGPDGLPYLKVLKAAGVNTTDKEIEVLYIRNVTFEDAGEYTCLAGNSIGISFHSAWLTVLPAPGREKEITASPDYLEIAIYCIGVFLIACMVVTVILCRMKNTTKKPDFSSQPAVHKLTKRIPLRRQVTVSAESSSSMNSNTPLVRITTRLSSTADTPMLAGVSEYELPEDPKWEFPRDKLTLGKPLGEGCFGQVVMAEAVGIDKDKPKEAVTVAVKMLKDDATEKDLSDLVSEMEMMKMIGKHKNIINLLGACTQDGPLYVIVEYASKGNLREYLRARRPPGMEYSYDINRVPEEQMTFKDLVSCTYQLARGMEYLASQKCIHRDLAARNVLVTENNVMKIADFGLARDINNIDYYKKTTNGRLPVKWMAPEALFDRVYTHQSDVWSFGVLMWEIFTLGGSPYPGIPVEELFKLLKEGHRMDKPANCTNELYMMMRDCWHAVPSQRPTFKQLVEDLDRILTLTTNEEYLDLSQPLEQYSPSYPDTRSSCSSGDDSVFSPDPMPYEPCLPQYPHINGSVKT
What is called inhibition is the drop in the measured response relative to a control, in per cent. Consider `COc1ccccc1-c1cc(/C=C2\C(=O)Nc3ncc(Br)cc32)cc(Br)c1O`, for which the inhibition was 18%.

With `COc1cc2c(cc1Nc1nc(Nc3cccc(F)c3C(N)=O)c3cc[nH]c3n1)N(C(=O)CN1CCN(C(C)C)CC1)CC2`, the inhibition came out at 0.93%.

For `COc1ccc(-c2nn3ncccc3c2-c2ccnc(Nc3ccc(F)c(F)c3)n2)cc1`, the inhibition came to 7.4%.

Consider `Cc1cc(O)cc(C)c1/C=C/c1cncc(C(N)=O)c1`, for which the inhibition amounted to 7.34%.

With `Cc1nnc(-c2cccc(-c3ccc(C(=O)NCC4CC4)cc3)c2)o1`, the inhibition worked out at 5.08%.

As for `O=C(O[C@H]1CN[C@H](C#Cc2cc3ncnc(Nc4ccc5c(cnn5Cc5ccccc5)c4)c3s2)C1)N1CCOCC1`, the inhibition was -0.52%.

On to `CC(C)c1ccc(-c2cc(-c3c[nH]nc3-c3ccccn3)ccn2)cc1`, for which the inhibition worked out at 3.83%.

As to `COC(=O)Nc1nc2ccc(Oc3ccc(NC(=O)Nc4cc(C(F)(F)F)ccc4F)cc3)cc2s1`, the inhibition stood at 29.7%.

Turning to `CC1=C(C(=O)Nc2ccc3[nH]ncc3c2)C(c2ccc(F)cc2)N=C(c2ccc(C(F)(F)F)nc2)N1` (stereo not given), the inhibition is 9.66%.

On to `Cc1cc(O)cc(C)c1/C=C/c1cncc(C(=O)OC(C)(C)C)c1`, for which the inhibition was determined as 5.08%.

With `COC(=O)Nc1nc2cc(Oc3ccc(NC(=O)Nc4ccccc4)cc3)ccc2[nH]1`, the inhibition was 4.03%.

Take `CC1(C)CC(n2cnc(-c3ccc(F)cc3)c2-c2ccnc(N)n2)CC(C)(C)N1`: the inhibition was -0.31%.

In the case of `COc1cc(N2CCN(C(C)C)CC2)ccc1Nc1nc(Nc2cccc3ncccc23)c2cc[nH]c2n1`, the inhibition was found to be 1.97%.

With `c1ccc(-c2n[nH]cc2-c2ccnc(-c3ccc(OCCn4ccnc4)cc3)c2)nc1`, the inhibition stood at 2.51%.

In the case of `Nc1ncnc2occ(-c3ccc(NC(=O)Nc4cc(C(F)(F)F)ccc4F)cc3)c12`, the inhibition is 52.2% and 43.8%.

The values are drawn from ChEMBL document CHEMBL1961873, “Compounds: GSK PKIS; Assays: Nanosyn kinase panel” (2012).
